Reference: the supplement of paper PMC11732987, “Enantioselective OTUD7B fragment discovery through chemoproteomics screening and high-throughput optimisation” (Communications Chemistry, 2025)

Tests used:
Test in all cases: log2 ratio of Biotin-Ahx-Ub-VS probe labelling (fragment/DMSO); higher = less target engagement (more negative = stronger competition), active = hit call of the paper (q ≤ 0.05, log2 ratio ≤ -1)
Details in all cases: compound concentration: 200 uM; treatment time: 3 h
USP42 = target: T1, USP42 (UniProt Q9H9J4)
T1 sequence (whole entry): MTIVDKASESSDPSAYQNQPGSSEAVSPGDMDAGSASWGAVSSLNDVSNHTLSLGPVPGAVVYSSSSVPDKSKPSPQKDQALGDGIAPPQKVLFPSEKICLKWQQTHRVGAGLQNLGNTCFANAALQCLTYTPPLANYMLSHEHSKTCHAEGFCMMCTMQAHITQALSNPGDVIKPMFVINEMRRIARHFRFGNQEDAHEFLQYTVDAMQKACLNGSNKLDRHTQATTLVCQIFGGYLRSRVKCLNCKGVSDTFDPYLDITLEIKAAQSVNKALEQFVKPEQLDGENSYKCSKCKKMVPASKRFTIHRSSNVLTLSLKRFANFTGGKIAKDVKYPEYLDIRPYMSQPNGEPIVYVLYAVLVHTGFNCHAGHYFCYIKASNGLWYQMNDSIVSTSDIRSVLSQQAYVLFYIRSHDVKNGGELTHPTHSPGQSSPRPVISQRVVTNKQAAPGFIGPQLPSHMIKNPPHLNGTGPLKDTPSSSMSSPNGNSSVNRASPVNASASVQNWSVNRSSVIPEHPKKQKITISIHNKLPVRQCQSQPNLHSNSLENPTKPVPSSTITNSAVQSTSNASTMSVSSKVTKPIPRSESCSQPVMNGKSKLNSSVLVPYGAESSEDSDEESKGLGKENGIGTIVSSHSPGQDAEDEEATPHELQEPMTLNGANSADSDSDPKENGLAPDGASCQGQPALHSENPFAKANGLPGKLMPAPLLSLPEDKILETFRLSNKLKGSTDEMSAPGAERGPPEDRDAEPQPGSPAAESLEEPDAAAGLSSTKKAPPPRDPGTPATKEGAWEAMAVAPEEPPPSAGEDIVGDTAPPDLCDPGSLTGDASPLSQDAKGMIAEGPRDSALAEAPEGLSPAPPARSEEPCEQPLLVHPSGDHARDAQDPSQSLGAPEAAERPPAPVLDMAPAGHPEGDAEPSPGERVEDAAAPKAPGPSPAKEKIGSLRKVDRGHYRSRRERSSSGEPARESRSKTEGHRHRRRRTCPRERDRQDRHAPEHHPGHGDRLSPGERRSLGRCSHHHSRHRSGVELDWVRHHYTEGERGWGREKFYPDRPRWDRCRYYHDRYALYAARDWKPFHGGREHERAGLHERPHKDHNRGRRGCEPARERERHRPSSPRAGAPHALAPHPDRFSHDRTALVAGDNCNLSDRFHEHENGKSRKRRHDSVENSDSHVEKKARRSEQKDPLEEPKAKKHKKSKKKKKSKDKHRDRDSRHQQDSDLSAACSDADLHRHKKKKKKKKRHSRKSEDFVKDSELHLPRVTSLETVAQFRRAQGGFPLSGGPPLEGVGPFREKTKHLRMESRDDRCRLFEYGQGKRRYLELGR
Summary of the method: (§1)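 Average log2 ratios of fragment over vehicle were obtained by unpaired t-test from global-median-normalised Spectronaut label-free quantities. Proteins with ≥2 unique peptides were included. HEK293T lysate (495 µg per sample) was treated in triplicate with fragment at 200 µM or vehicle for 3 h, then with Biotin-Ahx-Ub-VS at 0.5 µM final for 1 h, and labelled DUBs were NeutrAvidin-enriched and run by diaPASEF LC-MS/MS.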

USP46 = USP46 (UniProt P62068)
Summary of the method: as §1

USP47 = target: T2, USP47 (UniProt Q96K76)
T2 sequence (whole entry): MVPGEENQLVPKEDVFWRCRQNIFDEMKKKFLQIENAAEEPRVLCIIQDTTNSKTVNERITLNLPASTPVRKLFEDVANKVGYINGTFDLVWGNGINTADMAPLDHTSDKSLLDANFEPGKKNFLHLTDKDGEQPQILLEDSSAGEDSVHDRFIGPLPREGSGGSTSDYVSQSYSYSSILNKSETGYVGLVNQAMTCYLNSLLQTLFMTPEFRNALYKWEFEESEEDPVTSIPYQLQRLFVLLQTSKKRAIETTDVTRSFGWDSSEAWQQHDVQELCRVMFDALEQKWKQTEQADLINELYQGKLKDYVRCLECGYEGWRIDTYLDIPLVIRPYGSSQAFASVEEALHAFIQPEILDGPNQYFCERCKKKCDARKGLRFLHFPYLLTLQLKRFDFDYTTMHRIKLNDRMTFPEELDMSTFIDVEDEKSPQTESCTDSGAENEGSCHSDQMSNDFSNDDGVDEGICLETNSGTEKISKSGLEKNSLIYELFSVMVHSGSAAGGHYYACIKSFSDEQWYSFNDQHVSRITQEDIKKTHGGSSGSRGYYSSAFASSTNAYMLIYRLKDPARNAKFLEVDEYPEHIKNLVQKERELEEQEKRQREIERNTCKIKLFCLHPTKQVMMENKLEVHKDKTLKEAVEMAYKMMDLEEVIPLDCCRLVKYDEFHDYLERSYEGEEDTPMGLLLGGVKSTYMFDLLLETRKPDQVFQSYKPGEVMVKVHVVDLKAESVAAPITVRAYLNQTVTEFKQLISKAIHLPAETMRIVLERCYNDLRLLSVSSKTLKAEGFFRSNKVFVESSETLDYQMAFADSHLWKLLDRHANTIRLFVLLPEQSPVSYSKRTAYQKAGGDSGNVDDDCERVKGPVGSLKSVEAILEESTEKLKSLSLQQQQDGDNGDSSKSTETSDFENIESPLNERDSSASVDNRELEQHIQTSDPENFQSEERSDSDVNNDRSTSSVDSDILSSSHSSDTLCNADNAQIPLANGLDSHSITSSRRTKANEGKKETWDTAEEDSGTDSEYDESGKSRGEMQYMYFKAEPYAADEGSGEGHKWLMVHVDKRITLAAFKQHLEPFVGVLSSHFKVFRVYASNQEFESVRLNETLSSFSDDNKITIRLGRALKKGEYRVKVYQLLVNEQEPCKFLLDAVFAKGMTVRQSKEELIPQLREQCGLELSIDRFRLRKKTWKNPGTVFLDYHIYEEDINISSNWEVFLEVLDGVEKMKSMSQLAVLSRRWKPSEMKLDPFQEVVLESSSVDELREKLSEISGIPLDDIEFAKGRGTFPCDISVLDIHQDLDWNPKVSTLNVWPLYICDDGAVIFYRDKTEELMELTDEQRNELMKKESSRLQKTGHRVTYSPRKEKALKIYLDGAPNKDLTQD
Summary of the method: as §1

USP48 = target: T3, USP48 (UniProt Q86UV5)
T3 sequence (whole entry): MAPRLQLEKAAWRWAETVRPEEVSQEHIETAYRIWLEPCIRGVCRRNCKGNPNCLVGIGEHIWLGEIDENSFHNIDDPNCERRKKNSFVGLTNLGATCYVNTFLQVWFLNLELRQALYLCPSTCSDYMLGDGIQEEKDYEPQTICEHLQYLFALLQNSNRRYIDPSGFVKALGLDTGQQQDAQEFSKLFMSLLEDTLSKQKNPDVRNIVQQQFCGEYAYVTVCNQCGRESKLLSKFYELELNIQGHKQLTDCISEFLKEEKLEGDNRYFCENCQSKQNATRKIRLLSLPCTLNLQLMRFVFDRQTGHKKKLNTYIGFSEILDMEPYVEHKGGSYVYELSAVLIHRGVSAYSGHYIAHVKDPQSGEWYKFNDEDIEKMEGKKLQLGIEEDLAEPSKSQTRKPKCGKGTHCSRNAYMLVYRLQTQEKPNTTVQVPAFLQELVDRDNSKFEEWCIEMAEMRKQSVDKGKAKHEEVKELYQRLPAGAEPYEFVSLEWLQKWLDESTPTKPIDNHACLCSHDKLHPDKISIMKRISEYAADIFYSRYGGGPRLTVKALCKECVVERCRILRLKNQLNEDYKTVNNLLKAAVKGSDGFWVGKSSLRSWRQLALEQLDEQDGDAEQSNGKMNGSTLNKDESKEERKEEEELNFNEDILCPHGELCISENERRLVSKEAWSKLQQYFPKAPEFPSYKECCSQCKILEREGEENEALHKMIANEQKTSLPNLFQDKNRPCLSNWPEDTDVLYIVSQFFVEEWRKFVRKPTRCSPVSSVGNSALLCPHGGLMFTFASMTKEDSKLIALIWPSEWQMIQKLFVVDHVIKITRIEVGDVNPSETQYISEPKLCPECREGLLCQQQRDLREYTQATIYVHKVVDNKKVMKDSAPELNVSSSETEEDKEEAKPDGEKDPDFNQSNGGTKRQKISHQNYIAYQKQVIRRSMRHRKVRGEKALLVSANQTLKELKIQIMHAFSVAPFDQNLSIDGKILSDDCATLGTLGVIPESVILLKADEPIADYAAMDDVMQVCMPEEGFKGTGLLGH
Summary of the method: as §1

USP5 = target: T4, USP5 (UniProt P45974)
T4 sequence (whole entry): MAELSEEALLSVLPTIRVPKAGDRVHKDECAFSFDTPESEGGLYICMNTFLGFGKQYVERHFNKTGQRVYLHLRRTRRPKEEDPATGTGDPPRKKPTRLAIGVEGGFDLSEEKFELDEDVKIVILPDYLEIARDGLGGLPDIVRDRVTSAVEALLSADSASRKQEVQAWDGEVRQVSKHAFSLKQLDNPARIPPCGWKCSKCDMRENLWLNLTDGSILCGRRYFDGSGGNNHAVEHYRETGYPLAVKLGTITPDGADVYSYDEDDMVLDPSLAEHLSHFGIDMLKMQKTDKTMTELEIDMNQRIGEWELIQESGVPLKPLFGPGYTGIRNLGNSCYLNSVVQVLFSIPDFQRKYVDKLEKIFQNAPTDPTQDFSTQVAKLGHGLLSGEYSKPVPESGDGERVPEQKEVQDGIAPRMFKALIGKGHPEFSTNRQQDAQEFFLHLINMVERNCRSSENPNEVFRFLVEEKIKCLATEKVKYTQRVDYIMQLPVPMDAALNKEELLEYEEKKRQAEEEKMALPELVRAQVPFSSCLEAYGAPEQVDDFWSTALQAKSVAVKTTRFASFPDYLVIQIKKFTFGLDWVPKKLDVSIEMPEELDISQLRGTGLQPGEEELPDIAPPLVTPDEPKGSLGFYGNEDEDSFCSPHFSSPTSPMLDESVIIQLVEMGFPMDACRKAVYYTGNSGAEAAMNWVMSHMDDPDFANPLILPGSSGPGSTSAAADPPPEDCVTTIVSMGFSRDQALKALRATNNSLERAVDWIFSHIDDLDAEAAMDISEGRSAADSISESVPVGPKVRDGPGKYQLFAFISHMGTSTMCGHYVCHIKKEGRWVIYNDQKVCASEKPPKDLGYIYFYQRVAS
Summary of the method: as §1

USP54 = USP54 (UniProt Q70EL1)
Summary of the method: as §1

USP7 = USP7 (UniProt Q93009)
Summary of the method: as §1

USP8 = target: T5, USP8 (UniProt P40818)
T5 sequence (whole entry): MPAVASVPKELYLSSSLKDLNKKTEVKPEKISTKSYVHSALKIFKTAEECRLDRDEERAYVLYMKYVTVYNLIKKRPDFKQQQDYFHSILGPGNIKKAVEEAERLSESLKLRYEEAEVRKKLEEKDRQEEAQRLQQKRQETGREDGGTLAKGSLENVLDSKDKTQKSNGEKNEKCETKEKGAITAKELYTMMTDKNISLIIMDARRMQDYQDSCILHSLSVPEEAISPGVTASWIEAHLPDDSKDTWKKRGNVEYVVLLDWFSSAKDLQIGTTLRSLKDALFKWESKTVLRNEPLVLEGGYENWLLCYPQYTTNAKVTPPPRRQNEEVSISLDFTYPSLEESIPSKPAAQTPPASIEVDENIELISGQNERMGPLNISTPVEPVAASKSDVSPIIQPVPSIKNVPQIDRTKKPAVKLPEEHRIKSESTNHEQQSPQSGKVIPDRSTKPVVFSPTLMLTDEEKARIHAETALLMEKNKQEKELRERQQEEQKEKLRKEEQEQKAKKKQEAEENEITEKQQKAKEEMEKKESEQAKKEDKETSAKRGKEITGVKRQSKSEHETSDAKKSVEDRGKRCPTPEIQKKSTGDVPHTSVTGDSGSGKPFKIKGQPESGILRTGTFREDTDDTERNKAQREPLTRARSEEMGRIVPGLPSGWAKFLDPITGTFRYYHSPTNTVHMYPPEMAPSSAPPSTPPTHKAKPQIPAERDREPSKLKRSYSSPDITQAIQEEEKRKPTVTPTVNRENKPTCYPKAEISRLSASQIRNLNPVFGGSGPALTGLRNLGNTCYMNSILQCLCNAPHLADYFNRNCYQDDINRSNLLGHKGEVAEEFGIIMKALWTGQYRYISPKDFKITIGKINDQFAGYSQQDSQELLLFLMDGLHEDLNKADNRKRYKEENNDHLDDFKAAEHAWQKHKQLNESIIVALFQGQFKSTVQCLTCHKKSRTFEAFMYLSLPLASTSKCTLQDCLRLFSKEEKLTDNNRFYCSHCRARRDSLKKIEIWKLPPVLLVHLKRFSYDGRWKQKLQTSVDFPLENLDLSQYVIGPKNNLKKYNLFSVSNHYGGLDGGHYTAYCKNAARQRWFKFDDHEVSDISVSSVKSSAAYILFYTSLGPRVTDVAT
Summary of the method: as §1

USP9X = USP9X (UniProt Q93008)
Summary of the method: as §1

UniProt O00487 = target: UniProt O00487
Summary of the method: as §1

Measured: log2 ratio of Biotin-Ahx-Ub-VS probe labelling

UniProt O00487, sequence (O00487 whole entry): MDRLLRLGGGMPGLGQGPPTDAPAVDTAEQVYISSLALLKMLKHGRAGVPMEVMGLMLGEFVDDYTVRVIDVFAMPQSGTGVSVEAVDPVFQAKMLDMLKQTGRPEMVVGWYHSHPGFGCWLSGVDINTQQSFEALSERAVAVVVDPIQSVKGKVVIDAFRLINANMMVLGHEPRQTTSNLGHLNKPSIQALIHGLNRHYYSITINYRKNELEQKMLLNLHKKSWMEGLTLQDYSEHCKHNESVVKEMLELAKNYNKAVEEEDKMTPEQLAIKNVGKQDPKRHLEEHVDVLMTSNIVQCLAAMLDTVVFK
USP9X, sequence (Q93008 whole entry): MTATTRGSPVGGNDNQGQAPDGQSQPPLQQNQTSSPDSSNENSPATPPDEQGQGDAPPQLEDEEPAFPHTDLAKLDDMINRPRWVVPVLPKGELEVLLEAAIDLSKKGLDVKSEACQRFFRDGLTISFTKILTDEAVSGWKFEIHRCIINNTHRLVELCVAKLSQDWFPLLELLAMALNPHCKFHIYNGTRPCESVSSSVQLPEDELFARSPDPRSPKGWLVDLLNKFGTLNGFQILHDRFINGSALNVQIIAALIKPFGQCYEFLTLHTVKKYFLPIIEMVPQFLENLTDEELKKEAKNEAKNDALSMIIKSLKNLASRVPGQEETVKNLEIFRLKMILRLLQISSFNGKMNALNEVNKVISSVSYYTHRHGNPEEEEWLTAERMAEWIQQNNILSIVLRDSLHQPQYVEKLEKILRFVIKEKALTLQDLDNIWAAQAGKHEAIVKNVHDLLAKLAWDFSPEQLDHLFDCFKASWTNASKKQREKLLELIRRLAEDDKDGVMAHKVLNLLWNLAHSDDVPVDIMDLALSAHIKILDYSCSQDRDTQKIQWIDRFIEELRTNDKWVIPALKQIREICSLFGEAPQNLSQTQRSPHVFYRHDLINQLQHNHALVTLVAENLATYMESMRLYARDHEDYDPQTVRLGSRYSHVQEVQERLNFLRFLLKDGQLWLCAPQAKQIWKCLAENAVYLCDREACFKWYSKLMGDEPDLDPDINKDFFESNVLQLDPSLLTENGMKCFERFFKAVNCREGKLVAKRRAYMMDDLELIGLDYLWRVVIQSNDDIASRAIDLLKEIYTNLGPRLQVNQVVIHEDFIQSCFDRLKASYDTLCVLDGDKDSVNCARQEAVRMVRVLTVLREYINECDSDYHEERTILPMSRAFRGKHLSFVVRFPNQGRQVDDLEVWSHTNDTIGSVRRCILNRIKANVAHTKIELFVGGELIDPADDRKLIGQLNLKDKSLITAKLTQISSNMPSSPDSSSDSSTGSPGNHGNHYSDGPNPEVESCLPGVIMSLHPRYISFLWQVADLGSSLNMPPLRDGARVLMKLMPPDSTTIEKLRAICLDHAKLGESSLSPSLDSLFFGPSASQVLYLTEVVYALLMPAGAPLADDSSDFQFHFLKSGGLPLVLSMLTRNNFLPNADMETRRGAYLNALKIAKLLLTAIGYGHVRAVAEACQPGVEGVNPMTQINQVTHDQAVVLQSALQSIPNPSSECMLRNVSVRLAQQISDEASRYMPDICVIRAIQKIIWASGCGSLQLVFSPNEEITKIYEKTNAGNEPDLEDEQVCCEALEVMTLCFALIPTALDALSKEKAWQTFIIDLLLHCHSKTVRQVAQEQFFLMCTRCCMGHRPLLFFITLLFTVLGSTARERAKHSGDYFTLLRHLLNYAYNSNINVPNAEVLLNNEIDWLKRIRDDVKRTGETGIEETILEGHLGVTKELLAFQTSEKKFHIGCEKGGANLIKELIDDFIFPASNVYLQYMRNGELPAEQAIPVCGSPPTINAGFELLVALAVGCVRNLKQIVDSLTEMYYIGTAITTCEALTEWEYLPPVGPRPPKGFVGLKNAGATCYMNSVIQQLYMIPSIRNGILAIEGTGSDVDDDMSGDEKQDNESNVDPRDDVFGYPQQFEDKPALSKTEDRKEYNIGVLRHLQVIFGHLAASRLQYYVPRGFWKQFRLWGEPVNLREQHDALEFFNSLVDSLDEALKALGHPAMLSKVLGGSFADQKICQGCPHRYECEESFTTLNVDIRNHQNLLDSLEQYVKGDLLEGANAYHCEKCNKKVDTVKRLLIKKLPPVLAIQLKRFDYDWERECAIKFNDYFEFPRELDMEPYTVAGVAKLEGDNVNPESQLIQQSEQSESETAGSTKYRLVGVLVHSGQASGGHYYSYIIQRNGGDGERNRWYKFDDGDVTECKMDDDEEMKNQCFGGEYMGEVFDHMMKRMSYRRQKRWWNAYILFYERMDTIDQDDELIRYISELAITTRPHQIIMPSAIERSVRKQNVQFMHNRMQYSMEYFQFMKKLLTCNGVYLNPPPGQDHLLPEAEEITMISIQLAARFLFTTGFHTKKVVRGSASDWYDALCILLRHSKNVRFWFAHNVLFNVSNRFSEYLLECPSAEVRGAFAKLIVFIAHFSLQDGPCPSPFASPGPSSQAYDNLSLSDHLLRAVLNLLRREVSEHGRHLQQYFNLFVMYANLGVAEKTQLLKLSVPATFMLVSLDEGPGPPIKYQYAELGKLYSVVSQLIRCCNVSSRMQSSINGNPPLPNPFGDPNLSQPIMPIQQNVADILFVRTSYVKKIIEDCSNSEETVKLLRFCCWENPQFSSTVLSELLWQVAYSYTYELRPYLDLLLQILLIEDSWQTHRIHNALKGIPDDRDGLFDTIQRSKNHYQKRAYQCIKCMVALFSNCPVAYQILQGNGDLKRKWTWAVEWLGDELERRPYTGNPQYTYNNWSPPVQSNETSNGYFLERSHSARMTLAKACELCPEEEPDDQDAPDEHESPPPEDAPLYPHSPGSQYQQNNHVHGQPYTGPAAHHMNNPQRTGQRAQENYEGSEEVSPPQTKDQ
USP54, sequence (Q70EL1 whole entry): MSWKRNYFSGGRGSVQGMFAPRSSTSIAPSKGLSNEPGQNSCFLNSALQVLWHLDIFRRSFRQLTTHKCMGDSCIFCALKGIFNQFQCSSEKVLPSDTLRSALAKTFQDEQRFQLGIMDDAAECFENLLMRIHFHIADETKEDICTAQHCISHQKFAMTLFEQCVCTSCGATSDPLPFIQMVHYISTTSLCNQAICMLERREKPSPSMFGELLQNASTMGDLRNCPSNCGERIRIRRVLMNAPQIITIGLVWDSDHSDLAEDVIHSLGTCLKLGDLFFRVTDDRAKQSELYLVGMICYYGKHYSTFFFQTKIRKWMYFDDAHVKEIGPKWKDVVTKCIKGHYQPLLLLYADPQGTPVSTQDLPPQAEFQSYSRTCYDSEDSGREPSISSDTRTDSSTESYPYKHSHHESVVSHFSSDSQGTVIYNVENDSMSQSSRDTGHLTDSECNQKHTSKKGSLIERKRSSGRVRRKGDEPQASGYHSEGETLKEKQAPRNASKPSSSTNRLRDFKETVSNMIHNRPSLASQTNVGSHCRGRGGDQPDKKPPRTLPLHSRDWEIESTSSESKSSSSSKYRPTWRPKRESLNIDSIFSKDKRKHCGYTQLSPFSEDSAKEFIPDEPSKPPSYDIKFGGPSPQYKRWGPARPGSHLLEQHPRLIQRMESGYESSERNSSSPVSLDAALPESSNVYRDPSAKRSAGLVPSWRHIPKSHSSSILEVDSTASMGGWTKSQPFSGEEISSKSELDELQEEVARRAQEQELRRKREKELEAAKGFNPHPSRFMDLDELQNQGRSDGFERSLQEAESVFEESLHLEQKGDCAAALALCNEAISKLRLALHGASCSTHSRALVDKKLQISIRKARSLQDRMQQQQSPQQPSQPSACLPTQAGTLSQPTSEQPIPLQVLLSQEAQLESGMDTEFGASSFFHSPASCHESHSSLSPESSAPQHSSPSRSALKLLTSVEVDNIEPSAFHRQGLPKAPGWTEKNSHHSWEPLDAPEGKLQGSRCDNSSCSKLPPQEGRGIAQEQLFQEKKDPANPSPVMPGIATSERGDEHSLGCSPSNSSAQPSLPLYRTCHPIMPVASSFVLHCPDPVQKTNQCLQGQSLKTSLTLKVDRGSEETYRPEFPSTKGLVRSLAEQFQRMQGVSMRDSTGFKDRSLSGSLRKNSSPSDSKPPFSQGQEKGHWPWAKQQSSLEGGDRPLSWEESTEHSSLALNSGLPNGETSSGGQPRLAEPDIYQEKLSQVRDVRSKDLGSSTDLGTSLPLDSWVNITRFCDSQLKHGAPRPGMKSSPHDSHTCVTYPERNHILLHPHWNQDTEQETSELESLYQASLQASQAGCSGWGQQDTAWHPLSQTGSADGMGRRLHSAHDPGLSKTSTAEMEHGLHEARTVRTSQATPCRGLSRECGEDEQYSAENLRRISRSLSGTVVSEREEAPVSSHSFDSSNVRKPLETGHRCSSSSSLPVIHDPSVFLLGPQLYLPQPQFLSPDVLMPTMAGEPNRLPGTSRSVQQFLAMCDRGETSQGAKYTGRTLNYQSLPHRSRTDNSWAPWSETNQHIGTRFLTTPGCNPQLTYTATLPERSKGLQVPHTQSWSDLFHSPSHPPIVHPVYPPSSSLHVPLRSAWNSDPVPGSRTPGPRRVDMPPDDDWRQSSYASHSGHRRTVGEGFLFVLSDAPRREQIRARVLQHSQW
USP46, sequence (P62068 whole entry): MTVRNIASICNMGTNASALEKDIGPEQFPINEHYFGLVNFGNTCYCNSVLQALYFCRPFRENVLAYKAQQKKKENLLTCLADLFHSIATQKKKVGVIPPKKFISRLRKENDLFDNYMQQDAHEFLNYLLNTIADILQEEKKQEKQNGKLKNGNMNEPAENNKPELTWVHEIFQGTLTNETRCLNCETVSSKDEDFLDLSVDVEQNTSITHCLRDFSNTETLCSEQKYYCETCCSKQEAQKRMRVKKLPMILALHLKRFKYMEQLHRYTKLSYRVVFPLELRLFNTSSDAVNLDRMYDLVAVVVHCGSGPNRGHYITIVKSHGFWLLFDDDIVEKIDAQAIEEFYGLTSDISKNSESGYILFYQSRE

NC(=O)C1CCCCN1C(=O)CCl (stereo not given)
active: USP48 -1.03
inactive: USP42 -0.0547 | USP46 0.025 | USP47 -0.299 | USP5 0.371 | USP54 0.325 | USP7 -0.76 | USP8 -0.26 | USP9X -0.213 | UniProt O00487 -0.0664
